According to PubChem BioAssay (NCI):
About 83,000 compounds went through this panel and 20% of them were active in at least one assay; those are over-represented in the sample as a whole.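 Treatment: one concentration, 48 hours, 96-well format. Scoring: percent growth, with anything below 10 considered active.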 Active and inactive are the calls of the source.

Tested on: EKVX NSCLC
Test: NCI-60 one-dose screen, 48 h (100 = growth as untreated, 0 = no growth, -100 = all killed)
Conditions: 10 µM unless noted

Compound	growth
C1=C\COCc2cc(ccc2OCCN2CCCC2)Nc2nccc(n2)-c2cccc(c2)COC/1	0.564% (active)
FC(F)c1nc2ccccc2n1-c1nc(N2CCOCC2)nc(N2CCOCC2)n1	2.75% (active)
Cc1cnc(Nc2ccc(OCCN3CCCC3)cc2)nc1Nc1cccc(S(=O)(=O)NC(C)(C)C)c1	26.4% (inactive)
C=CC(=O)Nc1cc2c(Nc3ccc(F)c(Cl)c3)ncnc2cc1OCCCN1CCOCC1	15.8% (inactive)
COc1cc2c(cc1OCCCN1Cc3ccc(OCCCCC(=O)N4CCC(CCN5CCCC5)CC4)cc3C1)N=C(N)C21CCCC1	96.9% (inactive)
COc1cc(Nc2ncc(F)c(Nc3ccc4c(n3)N(COP(=O)(O)O)C(=O)C(C)(C)O4)n2)cc(OC)c1OC	32.7% (inactive)
CNC(=O)c1cc(Oc2cccc3nc(Nc4ccc(Cl)c(F)c4)ccc23)ccn1	71.1% (inactive)
C[C@@H](Oc1cc(C(=O)Nc2ccc(C(=O)N3CCN(C)CC3)cc2)nnc1N)c1c(Cl)ccc(F)c1Cl	72.5% (inactive)
NC1(c2ccc(-c3nc4ccn5c(=O)[nH]nc5c4cc3-c3ccccc3)cc2)CCC1	40.6% (inactive)
C=CC(=O)N1CCC[C@@H](n2nc(-c3ccc(Oc4ccccc4)cc3)c3c(N)ncnc32)C1	52.8% (inactive)
Cn1ccnc1C(=O)/C=C/c1ccc(CC(=O)Nc2ccc(C(F)(F)F)cc2)cc1	14.9% (inactive)
CCNC(=O)Nc1nc2ccc(Oc3ccnc(C(=O)NC)c3)cc2s1	85.9% (inactive)
O=C(Cn1cncn1)Nc1ccc(-c2nc3ccccc3s2)cc1	90.2% (inactive)
Cc1ccc(NC(=O)Nc2ccc(Nc3ncnc4sc5c(c34)CCOC5)cc2)cc1Cl	110% (inactive)
Cc1cc2c(F)c(Oc3ncnn4cc(OC[C@@H](C)OC(=O)[C@H](C)N)c(C)c34)ccc2[nH]1	61.2% (inactive)
CC(C)(C)c1nc(-c2cccc(NS(=O)(=O)c3c(F)cccc3F)c2F)c(-c2ccnc(N)n2)s1	97.7% (inactive)
COC(=O)Nc1nc2ccc(C(=O)c3ccc(N(C)C4COC4)cc3)cc2[nH]1	26.9% (inactive)
CO[C@H]1C[C@@H]2CC[C@@H](C)[C@@](O)(O2)C(=O)C(=O)N2CCCC[C@H]2C(=O)O[C@H]([C@H](C)C[C@@H]2CC[C@@H](OC(=O)C(C)(CO)CO)[C@H](OC)C2)CC(=O)[C@H](C)/C=C(\C)[C@@H](O)[C@@H](OC)C(=O)[C@H](C)C[C@H](C)\C=C/C=C/C=C/1C	36.8% (inactive)
CO[C@@H](C)Cn1c(=O)n(C)c2cnc3ccc(-c4cncc(C(C)(C)O)c4)cc3c21	4.47% (active)
NC1=Nc2cc(OCCCN3Cc4ccccc4C3)c(OCC3CC3)cc2C12CCCC2	72.6% (inactive)
COc1cc2c(Oc3ccc(NC(=O)C4(C(=O)Nc5ccc(F)cc5)CC4)cc3F)ccnc2cc1OCCCN1CCOCC1	25.9% (inactive)
Cc1c(NC(=O)OC[C@@H]2COCCN2)cn2ncnc(Nc3ccc4c(cnn4Cc4cccc(F)c4)c3)c12	4.4% (active)
Cc1nc(NC(=O)N2CCC[C@H]2C(N)=O)sc1-c1ccnc(C(C)(C)C(F)(F)F)c1	41.1% (inactive)
COc1cc(NCCCN)c2ncccc2c1	105% (inactive)
Cc1cc(Nc2ncc(Cl)c(Nc3ccccc3S(=O)(=O)C(C)C)n2)c(OC(C)C)cc1C1CCNCC1	-87.6% (active)

Tested on: SN12C renal
Test: as above
Conditions: 10 µM unless noted

Compound	growth
O=C1C=CC2(NN=C(c3ccccc3)N2c2ccc(Cl)cc2)c2cccc(O)c21 (centres undefined)	26.4% (inactive)
CNC(=O)c1ccc(Nc2ncc(C(F)(F)F)c(NCc3nccnc3N(C)S(C)(=O)=O)n2)cc1	5.6% (active)
CN(C)C/C=C/C(=O)Nc1cc2c(Nc3ccc(F)c(Cl)c3)ncnc2cc1O[C@H]1CCOC1	3.6% (active)
COc1cc(Nc2c(C#N)cnc3cc(OCCCN4CCN(C)CC4)c(OC)cc23)c(Cl)cc1Cl	51.9% (inactive)
Cc1oc2c(C(=O)N/N=C\c3ccc(O)cc3O)c[nH]c2c1C	44.5% (inactive)
COc1c(OCCCN2CCOCC2)ccc2c3n(c(=NC(=O)c4cnc(N)nc4)nc12)CCN3	16.3% (inactive)
c1cn2cc(-c3ccc4cn[nH]c4c3)nc(Nc3ccc(N4CCOCC4)cc3)c2n1	41.3% (inactive)
CN1CCN(CCOc2cc(OC3CCOCC3)c3c(Nc4c(Cl)ccc5c4OCO5)ncnc3c2)CC1	46.1% (inactive)
O=C(Cc1ccc(-c2ccc(OCCN3CCOCC3)cc2)cn1)NCc1ccccc1	20.3% (inactive)
COc1ccc(F)c(F)c1C(=O)c1cnc(NC2CCN(S(C)(=O)=O)CC2)nc1N	14.5% (inactive)
CCOc1ccc(N=C(C)Nc2ccc(OCC)cc2)cc1	102% (inactive)
C[C@@H]1COC(Nc2ccc3ncnc(Nc4ccc(OCc5nccs5)c(Cl)c4)c3c2)=N1	53.8% (inactive)
CCCCCC(=O)OCc1ccc(Cl)c(Cl)c1	111% (inactive)
C=CC(=O)Nc1cccc(Oc2nc(Nc3ccc(N4CCN(C)CC4)cc3)nc3ccsc23)c1	-70.6% (active)
C1=C\COCc2cc(ccc2OCCN2CCCC2)Nc2nccc(n2)-c2cccc(c2)COC/1	-26.6% (active)
FC(F)c1nc2ccccc2n1-c1nc(N2CCOCC2)nc(N2CCOCC2)n1	8.54% (active)
Cc1cnc(Nc2ccc(OCCN3CCCC3)cc2)nc1Nc1cccc(S(=O)(=O)NC(C)(C)C)c1	12.6% (inactive)
C=CC(=O)Nc1cc2c(Nc3ccc(F)c(Cl)c3)ncnc2cc1OCCCN1CCOCC1	0.752% (active)
COc1cc2c(cc1OCCCN1Cc3ccc(OCCCCC(=O)N4CCC(CCN5CCCC5)CC4)cc3C1)N=C(N)C21CCCC1	95.3% (inactive)
COc1cc(Nc2ncc(F)c(Nc3ccc4c(n3)N(COP(=O)(O)O)C(=O)C(C)(C)O4)n2)cc(OC)c1OC	22.8% (inactive)

Compound	growth
CNC(=O)c1cc(Oc2cccc3nc(Nc4ccc(Cl)c(F)c4)ccc23)ccn1	63.2% (inactive)
C[C@@H](Oc1cc(C(=O)Nc2ccc(C(=O)N3CCN(C)CC3)cc2)nnc1N)c1c(Cl)ccc(F)c1Cl	64.5% (inactive)
NC1(c2ccc(-c3nc4ccn5c(=O)[nH]nc5c4cc3-c3ccccc3)cc2)CCC1	50.9% (inactive)
C=CC(=O)N1CCC[C@@H](n2nc(-c3ccc(Oc4ccccc4)cc3)c3c(N)ncnc32)C1	27.2% (inactive)
Cn1ccnc1C(=O)/C=C/c1ccc(CC(=O)Nc2ccc(C(F)(F)F)cc2)cc1	10% (active)
CCNC(=O)Nc1nc2ccc(Oc3ccnc(C(=O)NC)c3)cc2s1	91.9% (inactive)
O=C(Cn1cncn1)Nc1ccc(-c2nc3ccccc3s2)cc1	95.1% (inactive)
Cc1ccc(NC(=O)Nc2ccc(Nc3ncnc4sc5c(c34)CCOC5)cc2)cc1Cl	102% (inactive)
Cc1cc2c(F)c(Oc3ncnn4cc(OC[C@@H](C)OC(=O)[C@H](C)N)c(C)c34)ccc2[nH]1	55.6% (inactive)
CC(C)(C)c1nc(-c2cccc(NS(=O)(=O)c3c(F)cccc3F)c2F)c(-c2ccnc(N)n2)s1	80.1% (inactive)
COC(=O)Nc1nc2ccc(C(=O)c3ccc(N(C)C4COC4)cc3)cc2[nH]1	30.9% (inactive)
CO[C@H]1C[C@@H]2CC[C@@H](C)[C@@](O)(O2)C(=O)C(=O)N2CCCC[C@H]2C(=O)O[C@H]([C@H](C)C[C@@H]2CC[C@@H](OC(=O)C(C)(CO)CO)[C@H](OC)C2)CC(=O)[C@H](C)/C=C(\C)[C@@H](O)[C@@H](OC)C(=O)[C@H](C)C[C@H](C)\C=C/C=C/C=C/1C	34.8% (inactive)
CO[C@@H](C)Cn1c(=O)n(C)c2cnc3ccc(-c4cncc(C(C)(C)O)c4)cc3c21	14.5% (inactive)
NC1=Nc2cc(OCCCN3Cc4ccccc4C3)c(OCC3CC3)cc2C12CCCC2	77.6% (inactive)
COc1cc2c(Oc3ccc(NC(=O)C4(C(=O)Nc5ccc(F)cc5)CC4)cc3F)ccnc2cc1OCCCN1CCOCC1	14.5% (inactive)
Cc1c(NC(=O)OC[C@@H]2COCCN2)cn2ncnc(Nc3ccc4c(cnn4Cc4cccc(F)c4)c3)c12	0.74% (active)
Cc1nc(NC(=O)N2CCC[C@H]2C(N)=O)sc1-c1ccnc(C(C)(C)C(F)(F)F)c1	57.7% (inactive)
COc1cc(NCCCN)c2ncccc2c1	84.7% (inactive)
Cc1cc(Nc2ncc(Cl)c(Nc3ccccc3S(=O)(=O)C(C)C)n2)c(OC(C)C)cc1C1CCNCC1	-87.2% (active)
